From the supplement of paper PMC7156485

Tests used:
Conditions in all cases: concentration: 10 µM; 24 h
HCC1569 [1] = test: cell number relative to DMSO (% of DMSO); higher = more cells (less growth inhibition / toxicity)
Summary of the method: (§1)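 Six fields per well were imaged at ×10 after the cells were fixed in 3.7% formaldehyde and stained with a rabbit anti-H1.0 antibody, an AlexaFluor 647 secondary and DAPI. The HCC1569 and TDF cells had been plated at 800 per well in 384-well plates (RPMI, 10% FBS) and treated in triplicate with compounds at 10 µM for 24 h at 37 °C. The values are the median of replicates of H1.0 nuclear intensity or cell number, as percent of the plate control. Smoothing for positional effects was applied to HCC1569 data.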

TDF [2] = test: as above
Summary of the method: as §1

TDF [3] = test: H1.0 immunofluorescence intensity relative to DMSO (% of DMSO); higher = stronger H1.0 induction, active = 120 or more
Summary of the method: as §1

HCC1569 [4] = test: H1.0 immunofluorescence intensity relative to DMSO (% of DMSO); higher = stronger H1.0 induction, active = 140 or more
Summary of the method: as §1
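For H1.0 immunofluorescence intensity relative to DMSO in this document: TDF is a line of transformed human dermal fibroblasts of mesenchymal origin.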
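For cell number relative to DMSO in this document: TDF denotes transformed human dermal fibroblasts of mesenchymal origin.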

SMILES | cell number (HCC1569 [1]) | cell number (TDF [2]) | H1.0 immunofluorescence intensity (TDF [3]) | H1.0 immunofluorescence intensity (HCC1569 [4])
CCCCCC=CCC1OC1CC=CCC=CCCCC(=O)O (centres undefined) [11,12-Epoxyeicosatrienoic acid] | 104 | 110 | 93.8 (inactive) | 97.7 (inactive)
CC(O)C(O)C1CNc2[nH]c(N)nc(=O)c2N1.Cl.Cl [(6R)-5,6,7,8-Tetrahydro-L-biopterin hydrochloride] | 105 | 110 | 89.2 (inactive) | 103 (inactive)
COc1cc2ncnc(Nc3ccc(Oc4ccccc4)cc3)c2cc1OC [Src Kinase Inhibitor I] | 88.6 | 94.7 | 106 (inactive) | 147 (active)
CCN1CCCC1CNC(=O)c1c(O)c(Cl)cc(Cl)c1OC (stereo not drawn) [S(-)-Raclopride] | 102 | 97.5 | 95.7 (inactive) | 104 (inactive)
CCn1c(=O)[nH]c2cc(Cl)c(Cl)cc21 | 99.9 | 94.4 | 99.5 (inactive) | 95.7 (inactive)
CC1(C2CCCC2)Cc2cc(OCC(=O)O)c(Cl)c(Cl)c2C1=O (centres undefined) | 103 | 107 | 91.9 (inactive) | 84.5 (inactive)
CCCCCC=CCC=CCCCCCCCCCCC(=O)O [12(Z), 15(Z)-Heneicosadienoic acid] | 100 | 103 | 94.4 (inactive) | 105 (inactive)
CC(C)CN(C)c1nc(N)c(C(=O)N=C(N)N)nc1Cl [5-(N-Methyl-N-isobutyl)amiloride] | 100 | 92.3 | 106 (inactive) | 101 (inactive)
CC1(C)NC(=O)N(c2ccc([N+](=O)[O-])c(C(F)(F)F)c2)C1=O [Nilutamide] | 101 | 91 | 98.9 (inactive) | 100 (inactive)
COc1cc(C(O)C(=O)O)ccc1O (racemic) | 105 | 109 | 89.5 (inactive) | 91.2 (inactive)
Cl.Cl.NCCc1cnc[nH]1 [Histamine dihydrochloride] | 99.6 | 105 | 92.1 (inactive) | 86.6 (inactive)
O=C1Nc2ccc(Br)cc2C1=Cc1cc2c([nH]1)CCCC2 [VEGF Receptor 2 Kinase Inhibitor II] | 94 | 114 | 76.2 (inactive) | 190 (active)
COC(=O)c1cc(OC)c2c(c1-c1c(CO)cc(OC)c3c1OCO3)OCO2 | 104 | 99.8 | 98.6 (inactive) | 109 (inactive)
CCCn1c(=O)c2[nH]c(C3CCCC3)nc2n(CCC)c1=O [8-Cyclopentyl-1,3-dipropylxanthine] | 101 | 92.5 | 99.5 (inactive) | 93.7 (inactive)
CC(C[N+](C)(C)C)OC(N)=O (stereo not drawn) [Carbamyl-beta-methylcholine] | 105 | 99.5 | 89.1 (inactive) | 108 (inactive)
O=C(O)CCCC=CCC=CC=CC(O)CC=CCCCCCO (centres undefined) | 101 | 92.6 | 98.3 (inactive) | 101 (inactive)
CC(=O)c1ccc(S(=O)(=O)NC(=O)NC2CCCCC2)cc1 [Acetohexamide] | 105 | 107 | 102 (inactive) | 109 (inactive)
COc1ccccc1N1CCN(CCN(C(=O)c2ccc(I)cc2)c2ccccn2)CC1.Cl [p-MPPI hydrochloride] | 97.4 | 96.3 | 96.6 (inactive) | 93.4 (inactive)
CC(=O)O.O=C(O)c1ccc2c3c1cccc3c(=O)n1c3ccccc3nc21 | 99.7 | 89.6 | 91.3 (inactive) | 105 (inactive)
CC1C(=O)CCC2C1(C)CCC1C2(C)CCC2(C)C3CC(C)(C)CCC3(C)CCC12C (centres undefined) [Friedelin] | 99.5 | 102 | 96.1 (inactive) | 87.8 (inactive)
COc1cc2nccc(Oc3ccc(NC(=O)NC4CC4)c(Cl)c3)c2cc1C(N)=O | 83.8 | 94.9 | 89.2 (inactive) | 122 (inactive)
COC1=CC(C)C2CC3OC(=O)CC4C(C)=C(OC)C(=O)C(C2(C)C1=O)C34C (centres undefined) [Quassin] | 101 | 89.6 | 96.8 (inactive) | 94.8 (inactive)
O=c1cc(N2CCOCC2)nc2c3ccccc3ccn12 | 95.2 | 91.4 | 94.7 (inactive) | 111 (inactive)
CC(C)NCC(O)COc1cccc2[nH]ccc12 (stereo not drawn) [S(-)-Pindolol] | 102 | 107 | 84.4 (inactive) | 98.4 (inactive)
Cc1c(C)c2c(c(C)c1OC(=O)CCC(=O)O)CCC(C)(CCCC(C)CCCC(C)CCCC(C)C)O2 (centres undefined) [Tocopherol succinate] | 98.1 | 109 | 94.4 (inactive) | 102 (inactive)
CC(N)C1CCC(C(=O)Nc2ccncc2)CC1.Cl.Cl (centres undefined) | 110 | 106 | 87.3 (inactive) | 90.1 (inactive)
